# Assay outcomes (PubChem)
# This excerpt belongs to a sample that is enriched for hits.
# Pf Dd2 inh: qHTS Primary assay for Inhibitors of Plasmodium falciparum Dd2 growth in vitro. hit rate 4.3% among 120,000. P. falciparum Dd2 growth, SYBR Green, 72 h. Potency, µM (highest dose often 28.9 µM), without a hit: at the top dose activity, negative = inhibition, usual class: inhibitors; active = well fitted inhibition curve with a large enough effect;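 note: plate controls were DMSO vehicle for no effect and reference drug for full effect; nearly all actives have a fitted effect of over 65% in size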
#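 Readout: SYBR Green fluorescence, 485 nm excitation, 535 nm emission, after ~16 h lysis at 37C. Before that, Dd2-infected red cells (2.5% hematocrit) grew 72 h with compound, 29 uM top final concentration.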
# * marks the source's active call; other numbers are inactive results; i = inactive; [ ] = another dose, or the depositor's remark. Potency is the fitted concentration of half-maximal effect.
SMILES,Pf Dd2 inh
COc1ccc(C(=O)N[C@@H]2C=C[C@@H](c3c(C)nn(-c4ccc(C(F)(F)F)cc4)c3C)C2)cc1,-6.7%
COCC(=O)N1CCn2c(nn(-c3ccc([N+](=O)[O-])cc3)c2=O)C1,-1.0%[44.1 µM]
Cn1ncc(N2CCCC(CC(=O)NCc3ccccc3F)C2)cc1=O (stereo not drawn),9.1%
COc1ccccc1CNC[C@H]1O[C@@H]2C[C@@H](CC(=O)N3CCOCC3)O[C@@H]2[C@@H]1O,21.2%[44.1 µM]
O=C1NC(=NC2CCCCC2)C2(CCCN(Cc3ccsc3)C2)N1c1cc(F)cc(F)c1 (stereo not drawn),7.94µM*
CCN(CC)C(=O)CC1Sc2ncccc2N(CC(C)C)C1=O (stereo not drawn),10.9%
Cc1cc(C)n(CC(=O)N2CCCn3ccnc3C2c2cnn(C)c2)n1 (stereo not drawn),12.1%
CCN(C(=O)Cn1nc(Cc2ccncc2)c2ccccc2c1=O)c1cccc(Cl)c1,11.2µM*
O=C(Nc1cc(F)cc(F)c1)N1CCCC1c1nncn1C1CCCC1 (stereo not drawn),-3.4%
CCOC(=O)c1cc(-c2ccc(OC)cc2)nn1Cc1ccccc1,-1.0%
Cc1ccccc1C(=O)Nc1ccc([C@H]2OCC(=O)N(Cc3ccncc3)[C@@H]2CO)cc1,16.5%[44.1 µM]
CCS(=O)(=O)N1CCCN(C)c2ccccc21,-19.2%
COc1ccc(CN2CCc3nc(N4CCN(C)CC4)[nH]c(=O)c3CC2)cc1,i[5.79 µM]
Cc1cc(CC(C)NC(=O)Cc2c(C)[nH]c3ccccc23)n[nH]1 (stereo not drawn),i
COc1cccc(-c2cc(C(=O)Nc3ccc(Br)c(C)c3)[nH]n2)c1,-25.9%
CC(C)c1ccc(NC(=O)C(Cc2ccccc2)n2cccc2)cc1 (stereo not drawn),i
CCOCCc1nnc(NC(=O)C(=O)c2cc(C)n(-c3ccc(C)cc3C)c2C)s1,84.2%
CCOC(=O)C[C@@H]1C[C@@H](C(C)C)[C@H](CNS(=O)(=O)c2ccc(OC)cc2)C=C1C,-19.3%[44.1 µM]
COCCOC1CCN(C(=O)NCc2ccc(C)cc2)CC1,-2.4%
CC(c1ccc(F)cc1)N1Cc2cc(NC(=O)Cc3cccs3)ccc2OCC1=O (stereo not drawn),i
O=C(c1ccc2c(c1)OCO2)N1CCN(c2cc(-c3ccc(F)cc3)[nH]n2)CC1,i
CCNC(=O)[C@@H]1C[C@H](NC(=O)CO)CN1Cc1cc(C2CCCCC2)no1,8.3%
COc1ccc(-c2noc([C@@H]3CCCN3C3CCCCC3)n2)cn1,i
CN(Cc1cccn1C)C(=O)c1ccc(C(F)(F)F)cc1,i
COc1ccc(CN2CCc3nc(C4CC4)nc(-c4ccc(O)cc4)c3CC2)cc1,3.98µM*
SMILES,Pf Dd2 inh
CCN(Cc1ccccc1)Cc1c(O)ccc2c(=O)c(-c3ccccc3)c(C(F)(F)F)oc12,6.31µM*
Cc1cc(C(=O)N2CC(F)(F)C[C@H]2c2nnc(C)o2)on1,31.2%
O=C1NC(=NC2CCCCC2)C2(CCN(Cc3ccsc3)CC2)N1c1cccnc1,-3.2%
CC(C)NC(=O)c1ccc2c(c1)C1(CCN(CC3CC3)C1)CN2Cc1ccccc1 (stereo not drawn),i
COc1cc(NC(=O)CCC2CCCN(Cc3ncccn3)C2)cc(OC)c1 (stereo not drawn),-23.3%
Cc1ccc(S(=O)(=O)N2CCn3c(n[nH]c3=O)C2)c(C)c1,-5.0%
COc1cccc(CN2CCCC(C(=O)NCc3ccccc3)CCNC(=O)CC2)c1 (stereo not drawn),6.31µM*
O=C(Nc1ccccc1F)N1CC2CCC(C1)N2Cc1cccc(Cl)c1,8.7%
COc1ccc(N2CC(NC(=O)c3ccc(S(=O)(=O)N4CCCCC4)cc3)CC2=O)cc1OC (stereo not drawn),i
O=C(N[C@H]1CCN2C(=O)c3cc(-c4ccccc4F)ccc3NC(=O)[C@H]12)c1cnccn1,5.62µM*
Cc1ccc(C(=O)NC2CCN(c3cc(-c4ccc(F)cc4)[nH]n3)C2)cc1C (stereo not drawn),12.6µM*
O=C(c1ccc(Cl)nc1)N1CCc2nc(C3CC3)nc(-c3ccc(Cl)cc3)c2C1,-12.4%
O=c1c2c(CO)c(-c3ccc(F)cc3)nn2ccn1CCc1ccccc1,i
Cn1cc(CN2C[C@@H]3C[C@H](C2)c2ccc(NC(=O)COc4ccccc4)c(=O)n2C3)c2ccccc21,-2.5%
CS(=O)(=O)c1ccc(O[C@H]2COCCN(Cc3cccnc3)C2)cc1,3.4%[44.1 µM]
COc1ccc(-c2ccc3ncc(Nc4ccc5c(c4)OCCO5)n3n2)cc1OC,i
